A short description of assay [1]: ACEA_ER_80hr: ACEA Biosciences xCELLigence Real-Time Cell Analysis on Estrogen Receptor Agonism for Proliferation (AID 2282667; active means hit-call score of the fitted dose curve at least 0.9, where 1 is the maximum). The note with it: T47D proliferation, impedance (xCELLigence), 80 h. The procedure, abridged:
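T-47D cells monitored by electrical impedance (xCELLigence) with compound present throughout; 80 h timepoint, positive-direction fitting versus DMSO. Eight-point 1:4 dilutions from 100 uM final, duplicate plates.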

A short description of assay [2]: APR_HepG2_CellCycleArrest_24hr: Apredica 24-hour HepG2 Assay for Cell Cycle Arrest (AID 2282905).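 Further: cell cycle arrest scored as ratio of 2N to 4N nuclear DNA content.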 The note with it: imaging, actives raise or lower the signal. The procedure, abridged:
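Cell cycle arrest is scored from nuclear DNA content measured by high-content imaging of Hoechst 33342-stained HepG2 cells following 24-hour treatment at ten concentrations up to 200 uM, with DMSO as baseline.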

Assay [3] is described as follows: APR_HepG2_NuclearSize_24hr: Apredica 24-hour HepG2 Assay for Nuclear Size (AID 2282907). Particulars: high-content imaging, actives raise or lower the signal. The method in brief:
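Compounds in DMSO (final 0.5%) were added to human HepG2 hepatoma cells at ten concentrations up to 200 uM for 24 hr. Fixed nuclei were stained with Hoechst 33342, and nuclear diameter was quantified from automated images.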

A short description of assay [4]: APR_HepG2_CellLoss_24hr: Apredica 24-hour HepG2 Assay for Cell Loss (AID 2282908).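 On AC50: fit in both directions so a hit may be cell loss or gain.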 The note with it: high-content imaging. The procedure, abridged: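 Cell number is quantified by fluorescence imaging of Hoechst 33342-stained nuclei following dosing at 0.39–200 uM in 0.5% DMSO. Curves are fitted in both directions from the DMSO baseline.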
Assay [5] can be described thus: APR_HepG2_MicrotubuleCSK_24hr: Apredica 24-hour HepG2 Assay for Microtubule CSK Stabilty (AID 2282909). Particulars: HepG2 microtubule cytoskeleton imaging, actives raise or lower the signal. The procedure, abridged:
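Steps: dose HepG2 for 24 h (0.39–200 uM, 0.5% DMSO); fix 30 min in 3.7% formaldehyde at room temperature; permeabilize; stain alpha-tubulin 60 min; image microtubule cytoskeleton at 20x. Signal change fitted in both directions relative to DMSO.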

Assay [6] can be described thus: APR_HepG2_MitoticArrest_24hr: Apredica 24-hour HepG2 Assay for Mitotic Arrest (AID 2282910). The note with it: high-content imaging, actives raise or lower the signal. The method in brief:
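Compounds are dosed onto HepG2 cells across ten concentrations up to 200 uM for 24 hr. Cells are then fixed in 3.7% formaldehyde, permeabilised, and labelled for phospho-histone H3 and nuclei; images are scored by cell cycle analysis and fitted bidirectionally relative to DMSO.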

Assay [7] can be described thus: APR_HepG2_MitoMembPot_24hr: Apredica 24-hour HepG2 Assay for Mitochondrial Membrane Potential (AID 2282911). Particulars: imaging, actives raise or lower the signal. The procedure, abridged:
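HepG2 cells exposed 24 h to 0.39–200 uM compounds in duplicate, 0.5% v/v DMSO final. MitoTracker Red CMXRos 250 nM loaded 30 min before formaldehyde fixation; high-content imaging at 20x, bidirectional fit versus DMSO.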

Assay [8] can be described thus: APR_HepG2_MitoMass_24hr: Apredica 24-hour HepG2 Assay for Mitochondrial Mass (AID 2282912). The note with it: high-content imaging, actives raise or lower the signal. The method in brief:
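The liver line HepG2 was dosed in duplicate across a 0.39–200 uM series, with final DMSO held at 0.5% v/v, and harvested at 24 hr. High-content imaging measured mitochondrial dye staining.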

Assay [9] can be described thus: APR_HepG2_p53Act_24hr: Apredica 24-hour HepG2 Assay for p53 Activation (AID 2282913).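 Further: p53 protein immunofluorescence averaged per cell in HepG2 with Hoechst nuclei.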 Particulars: high-content imaging, actives raise or lower the signal. The method in brief:
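HepG2 cells exposed 24 h to compounds at 0.39–200 uM in duplicate, 0.5% v/v DMSO final; fixed, permeabilized, stained with anti-p53 antibody and Hoechst 33342; fluorescence imaging; bidirectional curve fit versus DMSO.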

The nature of assay [10]: APR_HepG2_CellCycleArrest_72hr: Apredica 72-hour HepG2 Assay for Cell Cycle Arrest (AID 2282914). Particulars: high-content imaging, actives raise or lower the signal. The method in brief: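 HepG2 cells exposed 72 h in duplicate to 0.39–200 uM compound, 0.5% DMSO final. Formaldehyde-fixed, Hoechst 33342-stained nuclei imaged at 20x, six fields per well; DNA content per valid cell quantified by cell-cycle image analysis, bidirectional fit versus DMSO.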

Assay [11] is described as follows: APR_HepG2_CellLoss_72hr: Apredica 72-hour HepG2 Assay for Cell Loss (AID 2282915). Particulars: high-content imaging. The method in brief:
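Cell number comes from Hoechst 33342-labelled nuclei, imaged at 20x after 3.7% formaldehyde fixation. Dosing was 0.39–200 uM, ten concentrations in duplicate, 0.5% DMSO final, for 72 h. Bidirectional fit relative to DMSO baseline.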

Assay [12] is described as follows: APR_HepG2_P-H2AX_72hr: Apredica 72-hour HepG2 Assay for H2AX Phosphorylation (AID 2282916).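 Further: phospho-histone H2A.x immunostain intensity per cell marking DNA damage.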 Particulars: imaging, actives raise or lower the signal. The method in brief:
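Following 72 hr treatment with 0.39–200 uM compound, HepG2 cells were formaldehyde-fixed, permeabilized and stained for phospho-H2A.x; signal was measured by high-content imaging and fitted bidirectionally against DMSO controls.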

The nature of assay [13]: APR_HepG2_MitoMembPot_72hr: Apredica 72-hour HepG2 Assay for Mitochondrial Membrane Potential (AID 2282917). Particulars: imaging, actives raise or lower the signal. The procedure, abridged: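 Membrane potential read by MitoTracker Red CMXRos (250 nM, 30 min, pre-fixation) fluorescence imaging of HepG2 after 72 hr exposure. Ten concentrations, 0.39–200 uM, duplicate wells, 0.5% DMSO; fitted in both directions against DMSO baseline.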

A short description of assay [14]: APR_HepG2_MitoticArrest_72hr: Apredica 72-hour HepG2 Assay for Mitotic Arrest (AID 2282918). Particulars: high-content imaging, actives raise or lower the signal. The procedure, abridged: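 HepG2 cells treated 72 h at 0.39–200 uM, 0.5% DMSO final; formaldehyde-fixed, stained with Hoechst 33342 and phospho-histone H3 antibody, imaged by high-content fluorescence; bidirectional fit versus DMSO.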

Assay [15] can be described thus: APR_HepG2_MicrotubuleCSK_72hr: Apredica 72-hour HepG2 Assay for Microtubule CSK Stabilty (AID 2282919). Particulars: HepG2 microtubule cytoskeleton, high-content imaging, actives raise or lower the signal. The procedure, abridged: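 Read-out is tubulin fluorescence intensity from high-content imaging of HepG2 cells, with nuclei identified by Hoechst 33342. Treatment lasts 72 h at 0.39–200 uM, and curves are fitted bidirectionally against the DMSO negative control.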

The nature of assay [16]: APR_HepG2_P-H2AX_24hr: Apredica 24-hour HepG2 Assay for H2AX Phosphorylation (AID 2282920). The note with it: high-content imaging, actives raise or lower the signal. The procedure, abridged: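 HepG2 cells dosed 24 h at 0.39–200 uM (10 points, duplicate, 0.5% DMSO final). Formaldehyde-fixed and permeabilized, then immunostained for phospho-H2A.x with Hoechst. Fluorescence quantified by high-content imaging, fitted bidirectionally versus DMSO.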

The nature of assay [17]: APR_HepG2_StressKinase_72hr: Apredica 72-hour HepG2 Assay for Stress Kinase (AID 2282921). The note with it: HepG2 stress kinase (phospho-c-Jun) imaging, actives raise or lower the signal. The procedure, abridged:
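Fluorescence intensity of Cy3-tagged anti-phospho-c-Jun antibody, quantified per cell from Hoechst-defined nuclei across six images per well, served as the read-out following 72 h exposure (0.39–200 uM, 0.5% v/v DMSO).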

Assay [18] is described as follows: APR_HepG2_StressKinase_24hr: Apredica 24-hour HepG2 Assay for Stress Kinase (AID 2282922). Particulars: HepG2 stress kinase (phospho-c-Jun) imaging, actives raise or lower the signal. The procedure, abridged:
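HepG2, 24 hr dosing, 0.39–200 uM in duplicate, 0.5% DMSO; formaldehyde fix (3.7%), 0.5% Triton X-100; anti-phospho-c-Jun + Cy3 secondary, Hoechst counterstain; ArrayScan imaging; bidirectional curve fit vs DMSO baseline.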

Assay [19] in a line: APR_HepG2_p53Act_72hr: Apredica 72-hour HepG2 Assay for p53 Activation (AID 2282923).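 Further: average cellular p53 protein immunofluorescence intensity in HepG2 cells.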 The note with it: high-content imaging, actives raise or lower the signal. The procedure, abridged:
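HepG2 monolayers receive test compounds in duplicate at ten concentrations (0.39 through 200 uM) for 72 hr. They are then formaldehyde-fixed, antibody-labelled for p53, Hoechst-stained and imaged, with activity fitted bidirectionally versus DMSO.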

The nature of assay [20]: APR_HepG2_MitoMass_72hr: Apredica 72-hour HepG2 Assay for Mitochondrial Mass (AID 2282924).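 Further: MitoTracker Red CMXRos stain intensity per cell imaged as mitochondrial mass.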 The note with it: high-content imaging, actives raise or lower the signal. The method in brief: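 HepG2, 72 hr cmpd, 10 conc 0.39–200 uM in dup, DMSO 0.5% v/v. MitoTracker Red CMXRos 250 nM 30 min pre-fix; formaldehyde 3.7% fix 30 min RT. HCS imaging, gain/loss fit vs DMSO.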

In PubChem BioAssay (EPA / NIEHS) one finds outcome and AC50 data, which are given here for seven molecules.

The structures appear in SMILES notation. Values joined by “and” are separate entries in the source; they are usually repeats but may differ in a detail not shown here. Equal entries are not always repeated. Inconclusive results are not listed. Some structures have more than one record in an assay (separate samples or runs), and their calls can disagree. Active and inactive are the calls of the source. How the source made its calls, unless noted: active means hit-call score of the fitted dose curve at least 0.9, where 1 is the maximum; inactive means score below 0.9.

`O=C(OCCOCCOC(=O)c1ccccc1)c1ccccc1`: the result in [1], in assay [2], in assay [3], in assay [4], in assay [5] and in assay [6] was inactive. Also, the result in assay [7], in [8], in [9], in [10], in [11] and in [12] was inactive. The outcome in assay [13], in assay [14], in assay [15], in [16], in assay [17] and in assay [18] was inactive. The outcome in assay [19] and in assay [20] was inactive.

In the case of `CCC(C)(C)C1CCC(O)CC1` (stereo not drawn), the AC50 (in general, the concentration at which the activity in the assay is half-maximal) in [1] was 2.38 µM (active) and 336 nM (active); in assay [4] it was 99.8 µM (active); in assay [9], 122 µM (active); in assay [11] it was 122 µM (active); in [12] it was 112 µM (active); in [14], 102 µM (active). Moreover, the AC50 is 114 µM (active) in assay [16] and 105 µM (active) in assay [19]. Further, the molecule was called inactive in [1], in assay [2], in assay [3], in assay [6], in [7] and in assay [8]. Besides, the call in [10], in assay [13], in assay [15], in [17] and in [20] was inactive.

For the molecule `CC(C)CCCCCCOC(=O)CCCCC(=O)OCCCCCCC(C)C`, the molecule was called inactive in assay [1], in [2], in [3], in assay [4], in assay [5] and in assay [6]. In addition, the call in [7], in assay [8], in assay [9], in [10], in assay [11] and in assay [12] was inactive. The call in assay [13], in assay [14], in assay [15], in assay [16], in assay [17] and in [18] was inactive. In addition, the call in assay [19] and in assay [20] was inactive.

For `CCN(CC)CCNc1ccc(CNC=O)c2sc3ccc(OC)cc3c(=O)c12`, the call in assay [1], in [3], in assay [5], in [7], in [12] and in [13] was inactive. In addition, the molecule was classed as inactive in assay [15], in assay [17], in assay [19] and in assay [20]. Also, the AC50 is 5.68 µM (active) in assay [2]; 60.2 µM (active) in [4]; 7.05 µM (active) in [6]; 32.6 µM (active) in [8]; 2.62 µM (active) in [9]; 6.28 µM (active) in assay [10]. The AC50 in assay [11] was 7.4 µM (active); in assay [14], 5 µM (active); in [16], 5.94 µM (active).

Regarding `NCC(F)(F)C(F)(F)C(F)(F)C(F)(F)C(F)(F)C(F)(F)C(F)(F)F`, the call in assay [1] was inactive.

On to `CC(=O)NC1(c2cccc(F)c2)CCN(CC[C@@]2(c3ccc(Cl)c(Cl)c3)CN(c3ccccc3)C(=O)CO2)CC1`, for which the molecule was classed as inactive in [1], in assay [3], in assay [13], in assay [18] and in assay [20]. Besides, the AC50 in [2] was 26.3 µM (active); in assay [4], 36.3 µM (active); in [5], 146 µM (active); in assay [6], 31.6 µM (active); in [7] it was 90.2 µM (active); in assay [8] it was 151 µM (active). For the same molecule, the AC50 was 21.6 µM (active) in [9]; 18.7 µM (active) in assay [10]; 21.3 µM (active) in assay [11]; 21.8 µM (active) in [12]; 14.8 µM (active) in assay [14]; 37.7 µM (active) in [15]. The AC50 was 39.3 µM (active) in assay [16], 24 µM (active) in assay [17] and 18.7 µM (active) in [19].

As for `CCCCC(CC)COC(=O)CCCCC(=O)OCc1ccccc1` (stereo not drawn), the call in assay [1], in assay [2], in assay [3], in assay [4], in assay [5] and in [6] was inactive. Besides, the molecule was called inactive in [7], in [8], in assay [9], in assay [10], in assay [11] and in assay [12]. Moreover, the molecule was classed as inactive in assay [13], in assay [14], in assay [15], in assay [16], in assay [17] and in [19]. In addition, the molecule was called inactive in [20].
